# Experimental data taken from PubChem BioAssay (NCATS).
# Values joined by “and” are separate entries in the source; they are usually repeats but may differ in a detail not shown here. Equal entries are not always repeated. Records with an inconclusive call do not appear. Active and inactive are the calls of the source. The call rests on the fitted dose curve; in most records, active means well fitted inhibition curve with a large enough effect; inconclusive means small, poorly fitted or top-dose-only effect; inactive means no such curve, though single readings can be large or run the other way.
# Test: Primary qHTS for inhibitors of nuclear receptor binding SET domain protein 2 (NSD2) in an RCH-ACV wild type WT cells (2C) (AID 1645877); further: nearly all actives have a fitted effect of over 70% in size
# Settings: RCH-ACV (leukaemia line) NSD2 WT (2C) viability, CellTiter-Glo, 72 h; series mostly up to 44.9 µM
# Text: Assay Provider: Jonathan D. Licht, MD
# University of Florida College of Medicine, Gainesville, FL
# Mutations in epigenetic regulators are common in relapsed pediatric acute lymphoblastic leukemia (ALL). Here, we uncovered the mechanism underlying the relapse of ALL driven by an activating mutation of the NSD2 histone methyltransferase (p.E1099K). […] Correction of this mutation restored glucocorticoid sensitivity. The transcriptional response to glucocorticoids was blocked in NSD2 mutant cells due to depressed glucocorticoid receptor (GR) levels and the failure of glucocorticoids to autoactivate GR expression. […] Pre-treatment of NSD2 p.E1099K cell lines and PDX samples with PRC2 inhibitors reversed glucocorticoid resistance in vitro and in vivo.
# High-throughput drug screening of isogenic RCH-ACV cell lines was performed at the National Center for Advancing Translational Science (NCATS), National Institutes of Health as previously described (1). Briefly, isogenic RCH-ACV NSD2 p.E1099K mutant (9B) and WT cells (2C) were plated at 500 cells/well in a 1536-well plate with a 72-hour incubation with compounds prior to addition of CellTiter-Glo to assess cell viability. NCATS libraries screened include: NPC, MIPE 5.0, Kinase and NPACT. To determine compound activity in the qHTS assay, the concentration-response data for each sample was plotted and modeled by a four-parameter logistic fit yielding IC50 and efficacy (maximal response) values. The area under the curve (AUC) of the dose-response curve ensures both efficacy (magnitude of cell killing) and potency (concentration that elicits cell killing) are accounted for in the analysis of activity.
# 1. Tobie D Lee, Olivia W Lee, Kyle R Brimacombe, Lu Chen, Rajarshi Guha, Sabrina Lusvarghi, Bethilehem G Tebase, Carleen Klumpp-Thomas, Robert W Robey, Suresh V Ambudkar, Min Shen, Michael M Gottesman, Matthew D Hall. A High-Throughput Screen of a Library of Therapeutics Identifies Cytotoxic Substrates of P-glycoprotein. Mol Pharmacol. 2019, Nov;96(5):629-640.
row,SMILES,Potency
1,CC[C@@H]([C@H](C)O)n1ncn(-c2ccc(N3CCN(c4ccc(OCC5CO[C@@](Cn6cncn6)(c6ccc(F)cc6F)C5)cc4)CC3)cc2)c1=O (stereo not given in full),inactive
2,C[C@@]1(C(=O)Nc2ccc(F)nc2)CCCN1c1nc(Nc2cc(C3CC3)[nH]n2)c2cccn2n1,2.63 µM (active)
3,Cc1ccccc1C(=O)c1ccc(Nc2ccc(Br)cc2N)cc1Cl,10.5 µM (active) and 9.2 µM (active)
4,CCCCC(C)(C)[C@H](O)C=C[C@H]1[C@H](O)CC(=O)[C@H]1CC=CCCCC(=O)O,inactive
5,NC[C@H]1O[C@H](O[C@@H]2[C@@H](O)[C@@H](O[C@H]3O[C@H](CO)[C@@H](O)[C@H](N)[C@@H]3O)[C@H](N)C[C@@H]2N)[C@H](O)[C@@H](O)[C@H]1O,inactive
6,CCCCCCCCCCCCCCCC(=O)O[C@H]1[C@@H](O)[C@@H](O)[C@@H]([C@H](NC(=O)[C@@H]2C[C@@H](CCC)CN2C)[C@H](C)Cl)O[C@@H]1SC,inactive
7,CCc1cc(-c2n[nH]c(C)c2-c2ccc3c(c2)OCCO3)c(O)cc1O,7.42 µM (active)
8,CC[C@H](CC#N)OC(=O)N[C@@H](C)c1cccc(NC(=O)Nc2ccc(-c3cnco3)c(OC)c2)c1,0.23 µM (active)
9,COc1ccnc(CS(=O)c2nc3ccc(OC(F)F)cc3[nH]2)c1OC (stereo not given),15 µM (active) and 18.6 µM (active)
10,CCC(C)SSc1ncc[nH]1 (stereo not given),8.33 µM (active)
11,COc1nccc(-c2c(-c3ccc(F)cc3)ncn2C2CCNCC2)n1,18.6 µM (active)
12,CCCCCCCCCCCCCC(=O)N[C@H](CO)[C@H](O)c1ccc([N+](=O)[O-])cc1,inactive
13,CCc1cccc(CC)c1NC(=O)N1Cc2[nH]nc(NC(=O)c3ccc(N4CCN(C)CC4)cc3)c2C1,409 nM (active) and 468 nM (active)
14,C[C@]12CC[C@@H]3c4ccc(O)cc4CC[C@H]3[C@H]1[C@@H](O)[C@@H](O)[C@H]2O,inactive
15,COc1cc(F)c(C(C)C)cc1-c1ccc(C(F)(F)F)cc1CN1C(=O)O[C@H](c2cc(C(F)(F)F)cc(C(F)(F)F)c2)[C@@H]1C,inactive
16,CC[C@H](C)n1cc(C)c2c(C(=O)NCc3c(C)cc(C)[nH]c3=O)cc(-c3ccc(N4CCNCC4)nc3)cc21,16.6 µM (active)
17,O=C(Nc1cccc(C(F)(F)F)c1)Nc1cc(S(=O)(=O)NC2CC2)ccc1-c1ccsc1,23 µM (active)
18,CC(C)[C@H](O)C(=O)N[C@@H](C)C(=O)N[C@@H]1C(=O)N(C)CCc2ccccc21,inactive
19,Cc1cnc(Nc2cccc(CN3CCOCC3)c2)nc1Nc1cccc(S(=O)(=O)NC(C)(C)C)c1,0.515 µM (active)
20,COc1cc2c(cc1Cc1cccc(Cl)c1F)c(=O)c(C(=O)O)cn2[C@H](CO)C(C)C,5.25 µM (active)

row,SMILES,Potency
1,CCCCOCCOc1nc(-c2ccc(C(=O)O)c(F)c2)sc1C,inactive
2,Cc1ccccc1-n1c(Cn2nc(-c3cccc(O)c3)c3c(N)ncnc32)nc2cccc(C)c2c1=O,0.728 µM (active)
3,CC(C)(OCc1nn(Cc2ccccc2)c2ccccc12)C(=O)O,inactive
4,CN(C)CCCNC(=O)c1ccc(-c2cc(O)c3ncccc3c2)cc1,10.3 µM (active) and 9.34 µM (active)
5,CCC[C@H](Nc1nc(-c2ccc(NC(=O)NCC)c(OC)c2)ncc1C)c1cccnc1,0.0372 µM (active)
6,COc1cc(Nc2nc3ccccc3nc2NS(=O)(=O)c2ccc(NC(=O)c3ccc(C)c(OC)c3)cc2)cc(OC)c1,inactive
7,CCOC(=O)N1c2ccc(C(F)(F)F)cc2[C@@H](N(Cc2cc(C(F)(F)F)cc(C(F)(F)F)c2)C(=O)OC)C[C@H]1CC,inactive
8,O=C(Nc1ncc(SCCN2CCCC2)s1)[C@]1(c2ccc(S(=O)(=O)C3CC3)cc2)C[C@@H]1C1CCCCC1,14.6 µM (active)
9,CN(C)CCN(C)C(=O)c1ccc(NC(=O)Nc2ccc(-c3nc(N4CCOCC4)c4ccn(CC(F)(F)F)c4n3)cc2)cc1,0.0186 µM (active)
10,COc1ccc(CCN(C)CCCOc2ccc(S(=O)(=O)c3[nH]c4ccccc4c3C(C)C)cc2)cc1OC,16.6 µM (active)
11,CN(C)CC[C@H](CSc1ccccc1)Nc1ccc(S(=O)(=O)NC(=O)c2ccc(N3CCN(Cc4ccccc4-c4ccc(Cl)cc4)CC3)cc2)cc1[N+](=O)[O-],2.63 µM (active)
12,O[C@@H](COc1cccc2ncccc12)CN1CCN(C2c3ccccc3[C@@H]3[C@H](c4ccccc42)C3(F)F)CC1 (stereo not given in full),10.6 µM (active)
13,CCCCC[C@H](O)C=C[C@H]1[C@H](O)CC(=O)[C@H]1CC=CCCCC(=O)O,23.7 µM (active)
14,Cc1ccc(C(=O)N(CCCN)[C@@H](c2oc3cc(Cl)ccc3c(=O)c2Cc2ccccc2)C(C)C)cc1,0.0263 µM (active)
15,CCCCC(F)(F)[C@@]1(O)CC[C@H]2[C@H](CC(=O)[C@@H]2CCCCCCC(=O)O)O1,inactive
16,Nc1ncnc2c1ncn2[C@@H]1O[C@H](CO)[C@@H](O)[C@@H]1O,16.6 µM (active)
17,N#CC(c1ccnc(NCCc2cccnc2)n1)c1nc2ccccc2s1 (stereo not given),14.8 µM (active)
18,Cc1ccc(S(=O)(=O)OCC(=O)Nc2ccc(C(=O)O)c(O)c2)cc1,inactive
19,CCN1CCN(c2ccc(Nc3cc(N(C)C(=O)Nc4c(Cl)c(OC)cc(OC)c4Cl)ncn3)cc2)CC1,inactive
20,COc1ccc2nc3cc(Cl)ccc3c(Nc3cc(CN4CCCC4)c(O)c(CN4CCCC4)c3)c2n1,2.95 µM (active)
